# ChEMBL document CHEMBL3988442, “University of Dundee, Small-Polar-MMV Screening Library” (2021)
# Target: AMP-activated protein kinase, AMPK (Homo sapiens) (UniProt P54646+O43741+P54619+Q9UGJ0+Q9Y478+Q13131+Q9UGI9)
# Test: AMP-dependent Kinase enzyme assay. An in vitro enzyme assay that detects ADP turnover that is directly proportional to AMPK activity. This uses naive AMPK that is activated during the assay with MK-8722
# Assay type: functional
# Parameters: scale not given: direction of the effect not stated beside the values
# Settings: 30 µM
row,SMILES,Percent Effect [%]
1,Cc1ccc(CNC(=O)NCc2nccn2C)c(OC(C)(C)C)c1,11.3
2,Cc1ncccc1C(=O)Nc1cccc(Cn2ccccc2=O)c1,3.58
3,COc1ncc(NCc2ccc(F)cc2)cc1C(N)=O,5.39
4,Cc1cncc(C2CCN(Cc3ccc(S(C)(=O)=O)cc3)CC2)n1,5.76
5,Cc1nc(O)cc(CN2C[C@H](NC(=O)C3CCC3)[C@@H](C3CC3)C2)n1,-2.67
6,O=C(c1c(F)cccc1F)N1CCC[C@@H]1Cn1c(=O)oc2ccccc21,23.1
7,CCOC(=O)CC1CCCCN1C(=O)c1cccc2ccnn12 (centres undefined),-6.64
8,CN(CC(O)C(F)(F)F)C(=O)Nc1cccc(Cn2cccn2)c1 (centres undefined),-3.22
9,O=C1CC[C@@H](C(=O)N2CCC(Cn3cc(C4CCCCC4)nn3)CC2)N1,4.87
10,CN(CCCc1cnn(C)c1)Cc1cc2n(n1)CCNC2,-4.86
11,Cc1c(C(=O)N2CCC(C(=O)c3nc4ccccc4s3)CC2)cnn1C,9.2
12,O=C(O)c1ccn(-c2cccc(NC(=O)c3ccccc3Cl)c2)n1,0.768
13,Cc1c(CN2Cc3nccn3CC2c2ccccc2)cnn1C (centres undefined),7.11
14,Cc1ccccc1C(=O)NC(C)CN1CCOC1=O (centres undefined),14.9
15,CC(=O)N1CCc2c(nc(N(C)C)nc2NCCCn2ccnc2C)C1,7.72
16,Cc1cccc(N2CCN(C(=O)CNCCn3cc(C)cn3)CC2)c1,-4.92
17,CCOC(=O)c1n[nH]cc1CN1CCOC(Cc2ccc(F)cc2)C1 (centres undefined),1.89
18,O=c1cc(N2CCCCC2)cnn1Cc1noc(C2CCCO2)n1 (centres undefined),4.71
19,N#CCc1ccc(NC(=O)N[C@H](CO)Cc2ccc(O)cc2)cc1,9.92
